# SNCA expr inh – inhibitors of alpha-synuclein (SNCA) gene expression; 0.17% of 140,000 active; HEK-293 SNCA-luciferase knock-in, luminescence, 24 h; Potency, µM (series often up to 57.2 µM), without a hit: top-dose activity change, negative = inhibition, most hits filed as inhibitors;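 note: potency is the fitted concentration of half-maximal effect; plate controls were DMSO cells for no effect and cell-free wells for full effect; nearly all actives have a fitted effect of over 45% in size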
# KDM5B inhibitor – KDM5B demethylase inhibition. 2.6% of 220,000 active. KDM5B demethylase, FDH-coupled NADH fluorescence (FDH is formaldehyde dehydrogenase). Potency, µM (titrated, usually from 57.7 µM), most hits filed as inhibitors. Q9UGL1; note: potency is the fitted concentration of half-maximal effect; 0% is about no effect; nearly all actives have a fitted effect of over 70% in size
#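 qHTS format, multiple compound concentrations. Buffer 50 mM HEPES pH 7.5/0.01% Tween-20; 200 nM KDM5BΔAP final; 10 min compound preincubation; substrate-mix levels 12.5 µM peptide, 25 µM α-KG, 0.25 mM NAD⁺; 30 min RT; ΔRFU.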
# IP6K1 inhibitor – IP6K1 kinase inhibition; activity change, % (series mostly up to about 58 µM); IP6K1 kinase, ADP-Glo luminescence, 2 h; active compounds read low; 0.81% of 140,000 active; AID 1645851; in the data active = activity change below about -25%; note: % is set by controls: 0 for no effect and ±100 for the full control effect
#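 ADP-Glo luminescence measures ADP made by human IP6K1 during a 2 h RT reaction with ATP/IP6 (mix at 1.3 mM/130 uM); top library doses 57.5 and 19.1 uM final.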
# HEK293 viab – counter-screen for SNCA expression inhibitors: cell viability; 0.12% of 150,000 active; Potency, µM (series often up to 57.1 µM), inactives show at the highest dose activity change, negative = cytotoxicity, usual class: cytotoxic; HEK-293-SNCA-luc viability, GF-AFC fluorescence, 24 h;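 note: potency is the fitted concentration of half-maximal effect; 0% = DMSO-treated cells and -100% = medium-only wells without cells; nearly all actives have a fitted effect of over 30% in size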
#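 HEK-293-SNCA-luc cells (1500/well) plated 24 h, then exposed 24 h to a dilution series; GF-AFC added 30 min at 37C, fluorescence 405/540 nm; normalised to medium-only and DMSO wells, Hill fit.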
# * marks the source's active call; other numbers are inactive results; i = inactive; ? = inconclusive; nt = no result given; [ ] = remark or other dose. Hits are enriched below; roughly 2.9% of the tested compounds scored in any of these assays. Unless noted, calls come from the whole dose curve; as a rule, active = well fitted curve in the direction sought with a large enough effect; inconclusive = small, poorly fitted or top-dose-only effect, or another doubt; inactive = no such curve, though single readings can be large; an effect the other way counts as inactive or inconclusive.
SMILES,SNCA expr inh,KDM5B inhibitor,IP6K1 inhibitor,HEK293 viab
CC(C)c1ccc([S+](=O)([O-])c2nnn3c2nc(NCc2ccncc2)c2ccccc23)cc1,?,79µM*,-2,-10%
CCN(CC)c1cc(CCC(=O)NCc2cc(OC)ccc2OC)ccn1,-2%,14µM*,0,1%
CCOC(=O)Cn1nc(C)c(NC(=O)COc2ccc(OC)cc2)c1C,24%,i,39,7%
CC(C)Nc1cc(-c2c[nH]c(C(=O)N[C@H](CO)c3cccc(Cl)c3)c2)c(Cl)cn1,?,nt,-19,-22%
COCCN(C)Cc1nc(Cc2ccccc2Cl)no1,-29%,i,29,2%
O=[S+]1([O-])NCC2(CCCN(Cc3cccc(C(F)(F)F)c3)C2)Oc2ncccc21 (centres undefined),-16%,i,-2,-3%
Cc1ccc(-c2cc3c(ccn3CC3CCN([S+](C)(=O)[O-])CC3)c(N3CCOCC3)n2)cn1,12%,32µM*,2,-1%
O=C(c1nc(-c2cccc(C(F)(F)F)c2)c2cnccn12)N1CCOCC1,1%,10µM*,0,8%
N#Cc1cccc(-c2cn3c(n2)N(C(=O)C2CCCO2)CCC3)c1 (centres undefined),22%,32µM*,-16,1%
CN1CCCCCCN(S(=O)(=O)c2ccccc2)[C@H]2CCC[C@H]2C1=O,-8%,i,1,-5%
Cn1ccc2c(C(=O)NCCC(N)=O)nc(-c3ccccc3C(F)(F)F)cc21,10%[87.6 µM],i,-12,1%[87.6 µM]
CC(C)c1noc([C@@H]2C[C@H](NS(=O)(=O)Cc3ccccc3)CN2C)n1,11%[87.6 µM],?,1,-14%[87.6 µM]
COc1nc2nc(CCc3ccccc3)n(C)c2cc1-c1ccnn1C,-17%[87.6 µM],40µM*,9,4%[87.6 µM]
CCc1ccc(NC(=O)CSc2nc3c(oc4ccccc43)c(=O)n2-c2cccc(C)c2)cc1,-13%,i,-11,-9%
Cc1ccccc1-c1nc(N2CCOCC2)cc2c1CN(Cc1ccccc1)C2=O,?,32µM*,10,-27%[87.6 µM]
COc1ccc2c(c1)OCC(C(=O)NCc1csc(N3CCCC3)n1)C2 (centres undefined),67%,14µM*,17,-10%
Cc1c(C(=O)O)sc2ncnc(NCC3(O)CCCCC3)c12,-9%,20µM*,25,-3%
Brc1ccc(-c2ccnc3ncnn23)s1,38%,i,-4,-3%
Cn1cc(CN2Cc3c(cc(N4CCOCC4)nc3-c3cccc(F)c3)C2=O)cn1,0%[87.6 µM],35µM*,12,6%[87.6 µM]
Cc1ccc(Cl)cc1-n1nc(-c2c(C)nc3scc(CC(=O)N4CCOCC4)n3c2=O)cc1C,-13%,28µM*,25,-8%
COc1ccc(OC2CCN(C(C)=O)CC2)c(C(=O)NC(C)c2cn(C)nc2C)c1 (centres undefined),-1%,32µM*,24,-20%
O=C1COc2ccc(-c3ccncc3)nc2CN1Cc1ccccc1F,-19%[87.6 µM],35µM*,2,4%[87.6 µM]
CC(C)c1noc(-c2ccn3c(CNC(=O)Cc4ccccc4Cl)nnc3c2)n1,-11%,16µM*,-11,0%
C[C@@H](NC(=O)NC(C)(C)C)c1onc(-c2ccc(F)cc2)c1C(=O)O,?,i,19,-2%[87.6 µM]
CC(C)C[C@@H]1N[C@H](C(=O)NCCN2CCOCC2)Cc2cn(Cc3ccccn3)c3cccc1c23,-3%,i,5,?
SMILES,SNCA expr inh,KDM5B inhibitor,IP6K1 inhibitor,HEK293 viab
CS(=O)(=O)NC[C@H]1O[C@@H](CC(=O)N2CCN(c3ccccn3)CC2)[C@H](O)[C@@H]1O,31%[87.6 µM],35µM*,9,2%[87.6 µM]
O=S(=O)(c1cccs1)N1CCCC2(C1)Nc1cccnc1NC2=NC1CCCC1 (centres undefined),-7%,11µM*,14,-21%
O=C(O)Cn1ccc2cc(OCc3cccc(-c4ccncc4)c3)cnc21,-12%[87.6 µM],?,-4,-3%[87.6 µM]
COc1ccccc1C(=O)N1CCC2(CC1)CN(c1ncccn1)CC2CO (centres undefined),8%,25µM*,5,7%
COc1cc(Cl)ccc1-c1cccc(COc2cnc3c(ccn3CC(=O)O)c2)c1,2%[87.6 µM],35µM*,-15,3%[87.6 µM]
CCc1noc(-c2ccn3c(CNC(=O)Cc4ccc(C)cc4)nnc3c2)n1,-4%,28µM*,0,2%
CCCOc1nccnc1NC1CCN(C(=O)NCc2ccco2)CC1,-12%,25µM*,-3,-1%
Cc1ccc(NC(=O)Nc2cccn3nc(C)nc23)cc1,171%,i,13,3%
O=C(CCc1nc2ccccc2[nH]c1=O)N1CCN(CCn2cncn2)CC1,-4%,18µM*,32,-8%
COCCN1C(=O)CS(=O)C12CCN(C(=O)c1cccc3[nH]ccc13)CC2 (centres undefined),14%,28µM*,8,8%
COc1ccc2c(c1)c1c(c(=O)n(Cc3ccccc3)c(=O)n1Cc1ccccc1Cl)n2C,3.2µM*,i,-2,-1%
CCCC(=O)N1Cc2ccccc2CC2(CCCN2Cc2ccc(OC)cc2)C1 (centres undefined),0%,i,-12,9%
COC(=O)c1ccc(S(=O)(=O)N2CCCC2c2cccn2C)cc1 (centres undefined),nt,i,nt,nt
O=[S+]([O-])(c1cccs1)N1CCN(c2nc3ncccc3o2)CC1,5%,i,-6,19%
COCc1ccc2c(c1)c(OC(C)(C)C(=O)NCCCn1ccnc1)nn2Cc1cccc(OC)c1,12%,22µM*,16,2%
CCOC(=O)N1CCC(N[C@@H]2CC[C@@H]2NC(=O)c2ccccn2)CC1,-16%,?,7,-9%
CCCNc1cc(N2CCC(CCC(=O)NCc3ccccc3)CC2)ncn1,2.5µM*,i,17,12%
C[C@@H](NC(=O)c1ccc(Cl)cc1)c1onc(-c2ccc(F)cc2)c1C(=O)O,7%[87.6 µM],i,-2,4%[87.6 µM]
C=C1C(=O)[C@@]23C(CC[C@@H]1[C@H]2O)[C@@]12CO[C@]3(O)[C@@H](O)[C@@H]1C(C)(C)CC[C@@H]2O (some centres undefined),34µM*,nt,-1,30µM*
CCCc1noc(-c2cccn3c(CNC(=O)c4cccc(F)c4)nnc23)n1,-15%,25µM*,-3,-3%
Cc1ccc(CNC(=O)Cn2c(N3CCc4ccccc4C3)nc(C)cc2=O)cc1,?,28µM*,29,?
COc1cc(/C=N/Nc2cc(C)nc(NS(=O)(=O)c3ccccc3)n2)ccc1O,nt,i,nt,nt
O=C(Cc1ccccc1Cl)NCc1nnc2ccc(-c3ccccc3)nn12,-29%,11µM*,14,-5%
O=C(Nc1ccc(Cl)cc1)c1nc2c(o1)CCN(Cc1cccc(O)c1)CC2,-22%[87.6 µM],32µM*,-9,?
CC(C)c1noc(-c2cccn3c(CNC(=O)c4ccc(Cl)cc4)nnc23)n1,-27%,25µM*,5,-8%
